CYP2C19 inhib: blockers of cytochrome P450 2C19 activity – biochemical, luminescence, ADME assay, primary screen; P33261; CYP2C19 Supersomes, luciferin-H EGE luminescence, 30 min; inhibition, % at 5 µM; 96,000 compounds, 21% hits; AID 778, 2007;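 active means CYP2C19 inhibition above a set limit at 5 µM in the primary screen, cut at about 50% in these data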;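 further: plate controls were negative control wells for no effect and 2.5 mM tranylcypromine positive control for full effect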
Target sequence (P33261 whole entry, looked up): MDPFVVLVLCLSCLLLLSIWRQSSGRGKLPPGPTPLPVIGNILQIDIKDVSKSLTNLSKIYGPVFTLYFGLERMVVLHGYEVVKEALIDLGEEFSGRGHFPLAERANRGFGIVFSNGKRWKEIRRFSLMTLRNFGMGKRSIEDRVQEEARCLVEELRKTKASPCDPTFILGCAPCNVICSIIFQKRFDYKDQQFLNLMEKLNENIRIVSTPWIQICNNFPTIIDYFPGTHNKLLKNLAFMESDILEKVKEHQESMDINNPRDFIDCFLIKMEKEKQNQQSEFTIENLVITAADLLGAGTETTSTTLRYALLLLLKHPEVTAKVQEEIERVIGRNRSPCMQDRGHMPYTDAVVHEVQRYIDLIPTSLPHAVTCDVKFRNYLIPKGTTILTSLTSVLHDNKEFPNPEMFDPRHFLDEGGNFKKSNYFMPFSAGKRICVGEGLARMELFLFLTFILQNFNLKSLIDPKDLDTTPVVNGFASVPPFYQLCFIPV
CYP2C19 activ: human CYP2C19 activators, primary screen, biochemical, luminescence; Cytochrome P450 2C19 (Homo sapiens), P33261; 96,000 tested, under 10 active; recombinant CYP2C19, luciferin-H EGE luminescence; active compounds read high; 0 = fully inhibited enzyme, 1 = untreated enzyme; AID 1025, 2008; activation factor at 5 µM;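 active means activation factor of at least 2 at 5 µM in the primary screen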;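 further: 0 = wells with 2.5 mM tranylcypromine and 1 = vehicle-only wells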
CYP2C9 inh: blockers of cytochrome P450 2C9 activity – biochemical, luminescence, ADME assay, primary screen | P11712 | CYP2C9 Supersomes, luciferin-H conversion | inhibition, % at 5 µM | 96,000 compounds, 20% hits | AID 777, 2007;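 active means blocking of liver enzyme CYP2C9 beyond about 50% at 5 µM, limit read from the data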
sEH act: soluble epoxide hydrolase activators, primary screen, biochemical, human sEH; Bifunctional epoxide hydrolase 2 (Homo sapiens), P34913; purified human sEH enzymatic activity, activator screen; activation, % at 2 µM; 91,000 compounds, 0.04% hits; in the data active means activation above about 37%
sEH inh: soluble epoxide hydrolase inhibitors, primary screen, biochemical, human sEH. inhibition, % at 2 µM. recombinant human sEH enzymatic activity assay. 91,000 compounds, 0.34% hits. Bifunctional epoxide hydrolase 2 (Homo sapiens), P34913; in the data active means inhibition above about 80%
CYP2C9 activ: human CYP2C9 activators, primary screen, biochemical, luminescence; Cytochrome P450 2C9 (Homo sapiens), P11712; activation factor at 5 µM; recombinant CYP2C9, luciferin-H conversion; active compounds read high; factor 1 = untreated enzyme, 0 = blocked; 96,000 compounds, 1.4% hits;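 active means activation factor of 2 or more for CYP2C9 at a 5 µM dose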;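 further: 0 = sulfaphenazole-blocked wells and 1 = vehicle-only wells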
Active calls of the source: *. Only some compounds are listed: those with a hit (about 27% of all), similar ones and a draw of the others.

Results for Cc1ccc(NC(=O)C2=C(O)c3sccc3N(C)S2(=O)=O)cc1 ?
CYP2C19 inhib: -2; CYP2C19 activ: 1; CYP2C9 inh: 64*; CYP2C9 activ: 0.4

What do the screens show for `c1ccc(-c2oc3ncnc(NCCCn4ccnc4)c3c2-c2ccccc2)cc1`?
CYP2C19 inhib: 98*; CYP2C19 activ: 0; CYP2C9 inh: 99*; sEH act: -1; sEH inh: 1; CYP2C9 activ: 0

Results for O=C(Nc1ccc(Cc2ccncc2)cc1)C1CCC(N2C(=O)C3C4C=CC(C4)C3C2=O)CC1 (stereo unspecified) ?
CYP2C19 inhib: 96*; CYP2C19 activ: 0; CYP2C9 inh: 95*; sEH act: -72; sEH inh: 72; CYP2C9 activ: 0

How did Cc1ccc2c(c1)c1c3n2CCN(C(=O)Cn2c(-c4ccccc4)noc2=O)C3CCC1 (stereo unspecified) do in these assays?
CYP2C19 inhib: 9; CYP2C19 activ: 0.9; CYP2C9 inh: 50*; sEH act: -10; sEH inh: 12; CYP2C9 activ: 0.5

What do the screens show for `COc1ccc(S(=O)(=O)Nc2ccc3c(c2)COC3=O)cc1OC`?
CYP2C19 inhib: 84*; CYP2C19 activ: 0.2; CYP2C9 inh: 39; sEH act: -6; sEH inh: 7; CYP2C9 activ: 0.6

Results for CC(C)(C)S(=O)(=O)c1ccc(S(=O)(=O)C(C)(C)C)s1 ?
sEH act: 14; sEH inh: -11

Results for C=C(C)c1cccc(C(C)(C)NC(=O)N2CCCCC2CC)c1 (stereo unspecified) ?
CYP2C19 inhib: 51*; CYP2C19 activ: 0.5; CYP2C9 inh: 89*; sEH act: 5; sEH inh: -3; CYP2C9 activ: 0.1

What do the screens show for `O=c1[nH][nH]c2nc(C(F)(F)F)cc(C(F)(F)F)c12`?
CYP2C19 inhib: 0; CYP2C19 activ: 1; CYP2C9 inh: 6; sEH act: -4; sEH inh: 6; CYP2C9 activ: 0.9

How did CC1=CCC2C(=O)N(CCc3c[nH]c4ccccc34)C(=O)C2C1 (stereo unspecified) do in these assays?
sEH act: -1; sEH inh: 4

How did Cc1ccc(C(=O)Oc2ccc(Cl)c3cccnc23)cc1[N+](=O)[O-] do in these assays?
CYP2C19 inhib: 3; CYP2C19 activ: 1; CYP2C9 inh: 0; sEH act: -2; sEH inh: 2; CYP2C9 activ: 1

How did COc1ccccc1-c1cc(-c2ccccc2)nc(SC(C(N)=O)c2ccccc2)c1C#N (stereo unspecified) do in these assays?
CYP2C19 inhib: 12; CYP2C19 activ: 0.9; CYP2C9 inh: 30; sEH act: 12; sEH inh: -9; CYP2C9 activ: 0.7

How did CC1(C)CC(=O)c2sc(NC(=O)c3ccco3)nc2C1 do in these assays?
CYP2C19 inhib: 11; CYP2C19 activ: 0.9; CYP2C9 inh: 29; CYP2C9 activ: 0.7

What do the screens show for `Nn1cnnc1SC1CCCCC1NS(=O)(=O)c1ccccc1` (stereo unspecified)?
CYP2C19 inhib: 81*; CYP2C19 activ: 0.2; CYP2C9 inh: 11; sEH act: -4; sEH inh: 4; CYP2C9 activ: 0.9

Results for CCn1c(SCC(=O)Nc2ccccc2OC)nc2ccccc2c1=O ?
CYP2C19 inhib: 61*; CYP2C19 activ: 0.4; CYP2C9 inh: 86*; sEH act: 24; sEH inh: -21; CYP2C9 activ: 0.1

How did Cc1cc(C(=O)CSc2nnc(Nc3ccccc3)s2)c(C)n1CC1CCCO1 (stereo unspecified) do in these assays?
CYP2C19 inhib: 9; CYP2C19 activ: 0.9; CYP2C9 inh: 19; sEH act: -16; sEH inh: 15; CYP2C9 activ: 0.8

How did CN(C)C=Nc1ncc2c3ccccc3n(CCN(C)C)c2c1C#N do in these assays?
CYP2C19 inhib: 19; CYP2C19 activ: 0.8; CYP2C9 inh: 58*; sEH act: 16; sEH inh: -17; CYP2C9 activ: 0.4

What do the screens show for `CCCCOC(=O)CSc1nnc(N)s1`?
CYP2C19 inhib: 52*; CYP2C19 activ: 0.5; CYP2C9 inh: 16; sEH act: 3; sEH inh: -1; CYP2C9 activ: 0.8

What do the screens show for `Cc1ccc(-c2nnc3n2N=C(c2ccc(Br)cc2)CS3)cc1`?
CYP2C19 inhib: 4; CYP2C19 activ: 1; CYP2C9 inh: 22; sEH act: -20; sEH inh: 19; CYP2C9 activ: 0.8

Results for C/C=C/C=[N+](\[O-])C(C)/C(=N/O)c1ccc(F)cc1 (stereo unspecified) ?
CYP2C19 inhib: -1; CYP2C19 activ: 1; CYP2C9 inh: -1; sEH act: -3; sEH inh: 2; CYP2C9 activ: 1

How did CCNc1nc(OC)nc(SCC(N)=O)n1 do in these assays?
CYP2C19 inhib: -10; CYP2C19 activ: 1.1; CYP2C9 inh: -24; sEH act: 0; sEH inh: -5; CYP2C9 activ: 1.2

Results for NC(=O)c1sc2nc3c(c(-c4cccs4)c2c1N)CCCCC3 ?
CYP2C19 inhib: -13; CYP2C19 activ: 1.1; CYP2C9 inh: -8; sEH act: 4; sEH inh: -1; CYP2C9 activ: 1.1

What do the screens show for `O=C(Nc1cccc(-c2cn3cccnc3n2)c1)c1ccc2c(c1)OCO2`?
CYP2C19 inhib: 10; CYP2C19 activ: 0.9; CYP2C9 inh: 60*; sEH act: -2; sEH inh: 1; CYP2C9 activ: 0.4

What do the screens show for `CC1Cc2nc(SCC(=O)N3CCN(c4ccccc4)CC3)n(CCc3ccccc3)c(=O)c2S1` (stereo unspecified)?
CYP2C19 inhib: 31; CYP2C19 activ: 0.7; CYP2C9 inh: 76*; sEH act: 0; sEH inh: 2; CYP2C9 activ: 0.2

What do the screens show for `COc1ccccc1CNC(=O)COC(=O)c1cc(-c2ccco2)nc2ccccc12`?
CYP2C19 inhib: -18; CYP2C19 activ: 1.2; CYP2C9 inh: 52*; sEH act: -11; sEH inh: 13; CYP2C9 activ: 0.5

What do the screens show for `CCCCCn1c(CN(C)Cc2ccccc2)nc2c1c(=O)n(C)c(=O)n2C`?
CYP2C19 inhib: 82*; CYP2C19 activ: 0.2; CYP2C9 inh: 100*; sEH act: 3; sEH inh: -4; CYP2C9 activ: 0

Results for COc1cc(C(N)=O)cc(Br)c1OC ?
CYP2C19 inhib: 26; CYP2C19 activ: 0.7; CYP2C9 inh: 30; sEH act: -3; sEH inh: 6; CYP2C9 activ: 0.7

How did O=C1CC(c2cccs2)c2cc3c(cc2N1)OCCO3 (stereo unspecified) do in these assays?
CYP2C19 inhib: 68*; CYP2C19 activ: 0.3; CYP2C9 inh: 71*; sEH act: -2; sEH inh: 3; CYP2C9 activ: 0.3

Results for C/C(=N\NC(=S)NC(C)C)c1ccc(-n2ccnc2)cc1 ?
CYP2C19 inhib: 90*; CYP2C19 activ: 0.1; CYP2C9 inh: 99*; sEH act: 0; sEH inh: -1; CYP2C9 activ: 0

Results for Cc1ccc(Oc2ncc(CN3CCOCC3)s2)cc1 ?
CYP2C19 inhib: 79*; CYP2C19 activ: 0.2; CYP2C9 inh: 21; sEH act: 1; sEH inh: -2; CYP2C9 activ: 0.8

High-throughput results: PubChem BioAssay, several laboratories
